Measured values taken from the OligoGym collection.

What follows are sequences tested against PPP1R13B (assay: pooled miR-30 sensor sort-seq; sequence = guide strand). Settings: shRNA.
Note: reference of the scale not given here.

Row | Sequence | sensor-assay potency score (higher = more potent)
1 | TTCACTGATTCGCTTGTCCATC | -0.504
2 | TTACATTTCTCTGAGTTCGTTG | -0.0932
3 | TTCTACAACATCTCGACAGGTT | 0.568
4 | TAAGAGTTCCTTCTGCTGCTGA | 0.621
5 | TACATTTATTACATTTCTCTGA | -0.374
6 | TTCAGAAATAGACTGCTGCTGA | 0.172
7 | TTGCTGTAGTCGACTTGTCCTC | -0.682

The sequences below were run against PPP1R15A in the same assay as above. Settings: shRNA.

Row | Sequence | sensor-assay potency score (higher = more potent)
8 | TTTACTGCTTCCACCAGCCAGG | -0.645
9 | TTTTACTGCTTCCACCAGCCAG | -1.03
10 | TTGCCAGAGGAGTCCTAGCTTC | -1.05
11 | TGGACAGTGACCTTCTCGGAGA | -1.41
12 | TTCTGTGAGCTTCTTTCTTTAC | -1.62
13 | TTCAGGAAGGGAACTGCTGGTT | -0.684
14 | TAGGGGAGTCTCAGGGTCCGGA | -1.44
15 | ATGGACAGTGACCTTCTCGGAG | -1.22
16 | AAGAGAACTTGTTAACTCCCTC | 0.225
17 | TAGAGGTTCTGTGAGCTTCTTT | 0.0683
18 | TCCTTTTACTGCTTCCACCAGC | -1.39
19 | TTCTGTTCTTTTATCCTCCGTG | -0.152

These sequences were tested against PPP1R3A in the same assay as above. Settings: shRNA.

Row | Sequence | sensor-assay potency score (higher = more potent)
20 | TTGAATTACAAATATTTTCTGA | -0.0203
21 | TTTGTTTTTCATTAACACCTAA | -0.646
22 | TTATCATCAACTCTAATTCTTT | -0.712
23 | TTGGTGAATGAGACACATCTGC | -0.3
24 | TTGATGAACAAACTTGACCAGT | -0.427
25 | TAAAATGTCATAATGTGTCTGC | 0.498
26 | TATAGGTACAAATTCATTCTGA | 0.416
27 | TTACATATACTAACTTCTCAAA | -1.14
28 | TATAGGTATTTAATGATCCAAA | -1.48
29 | TTGTTTTTCATTAACACCTAAA | -0.918
30 | TGGATTAGCATTATCATCCAGG | -0.615
31 | TTGAACAATGAATAGTCCCATT | -1.02

Each sequence was assayed against PPP2R2B in the same assay as above. Settings: shRNA.

Row | Sequence | sensor-assay potency score (higher = more potent)
32 | TAAACTCTTCAGGTAATCGAAC | -0.877
33 | TAGAGGGAACACAGCTTGCTGC | -0.62
34 | TTCATAGAGGGAACACAGCTTG | -0.115
35 | TTCTATTCCAATCATTTCCTGT | -0.465
36 | TATTTCTAAACTCTTCAGGTAA | -0.582
37 | TTGACTAGTATTCAGTATGTGA | -0.666
38 | TTCTATTTCTAAACTCTTCAGG | 0.0206
39 | TTAAATACTACAGACAACCTCA | 0.289
40 | TCTGTTGCTTGGATCTTCCGGC | 0.454
